Source: PubChem BioAssay (National Center for Advancing Translational Sciences (NCATS))
ALOX12 inh: blocks human arachidonate 12S-lipoxygenase | AID 1671190 | purified 12hLO, xylenol orange hydroperoxide absorbance | Potency, µM (top dose mostly 108 µM), for inactives: at the top dose activity change, negative = inhibition, most hits filed as inhibitors | 580,000 compounds, 1.1% hits; further: on the % scale 0 is the no-effect control and ±100 the full control effect
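Purified human 12hLO at 150 nM in 25 mM Hepes, 0.01% Triton X-100, pH 7.0, preincubated 15 min at room temperature with compound. Reaction started with 40 uM arachidonic acid, 30 min at room temperature. Hydroperoxide measured by Fe-xylenol orange, 573/405 nm absorbance ratio.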
BAZ2B inh: blocks human BAZ2B; Potency, µM (doses to about 114 µM), inactives show at the top dose activity change, negative = inhibition, hits mostly inhibitors; AID 504333; AlphaScreen BAZ2B-H3K14Ac peptide displacement; 360,000 compounds, 4.4% hits; further: on the % scale 0 is the no-effect control and ±100 the full control effect; nearly all actives have a fitted effect of over 60% in size
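AlphaScreen displacement: compounds (up to 110uM) incubated 30 min at room temperature with a preformed 50 nM BAZ2B/50 nM biotinylated H3K14Ac peptide complex in PBS pH 7.4 with Tween-20. Donor and acceptor beads at 10 ug/mL final added, 20 min light-protected before reading.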
PLK1 PBD inh: inhibitors of human PLK1 polo-box domain binding; Plk1 PBD binding of FITC phosphopeptide, fluorescence polarization; AID 720504; P53350; 360,000 compounds, 2.8% hits; Potency, µM, for the others: max response, negative = inhibition, most hits filed as inhibitors; further: series mostly up to about 57 µM; on the % scale 0 is the no-effect control and ±100 the full control effect; nearly all actives have a fitted effect of over 65% in size
Target sequence (P53350 whole entry, looked up, the tested form may be a part): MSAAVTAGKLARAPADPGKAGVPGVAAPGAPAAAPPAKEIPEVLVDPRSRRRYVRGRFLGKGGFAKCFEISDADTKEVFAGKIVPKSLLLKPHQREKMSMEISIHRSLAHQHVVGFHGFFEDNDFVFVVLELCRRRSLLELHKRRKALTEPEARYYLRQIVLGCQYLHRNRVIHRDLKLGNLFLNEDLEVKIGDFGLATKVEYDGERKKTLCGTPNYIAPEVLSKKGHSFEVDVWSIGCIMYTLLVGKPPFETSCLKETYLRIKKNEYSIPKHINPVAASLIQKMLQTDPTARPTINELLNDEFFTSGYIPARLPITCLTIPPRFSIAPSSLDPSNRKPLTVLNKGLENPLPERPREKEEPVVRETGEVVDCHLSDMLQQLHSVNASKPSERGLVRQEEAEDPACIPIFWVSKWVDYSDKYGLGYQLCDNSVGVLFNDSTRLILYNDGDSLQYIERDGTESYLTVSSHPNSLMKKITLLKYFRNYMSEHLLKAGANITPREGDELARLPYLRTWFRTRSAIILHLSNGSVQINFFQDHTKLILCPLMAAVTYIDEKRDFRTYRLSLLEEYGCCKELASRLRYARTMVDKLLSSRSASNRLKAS
G9a block: inhibitors of human histone lysine methyltransferase G9a | 350,000 compounds, 8.8% hits | Potency, µM (highest dose often 102 µM), for the others: top-dose activity, negative = inhibition, most hits filed as inhibitors | G9a H3K9 monomethylation, AlphaScreen, 2 h | Q96KQ7 | AID 504332; further: on the % scale 0 is the no-effect control and ±100 the full control effect; nearly all actives have a fitted effect of over 75% in size
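Quantitative HTS format: methyltransferase activity on a biotin-tagged H3K9 peptide is measured by AlphaScreen, using a rabbit anti-monomethyl-H3K9 antibody with streptavidin donor and anti-IgG acceptor beads. Final levels are 20 nM enzyme, 500 nM peptide, 20 uM SAM; 2 h RT.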
HP1b chromo inh: HP1-beta chromodomain-methylated histone interaction inhibition | AID 540317 | 390,000 compounds, 0.56% hits | Potency, µM (highest dose often 114 µM), for the others: at the top dose activity change, negative = inhibition, usual class: inhibitors | AlphaScreen HP1-beta / biotin-H3K9me3 peptide binding; further: nearly all actives have a fitted effect of over 70% in size
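Compound inhibition of the preformed complex between 50 nM HP1-beta and 50 nM biotinylated H3K9me3 peptide was read by AlphaScreen. Buffer was PBS pH 7.4 with 0.01% Tween-20. Incubations ran 30 min at room temperature, with 10 ug/mL donor/acceptor beads.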
JMJD2A Tudor inh: JMJD2A Tudor domain (human) inhibition; O75164; AlphaScreen JMJD2A-Tudor / H3K4me3 peptide binding; Potency, µM (highest dose often 114 µM), inactives show at the top dose activity change, negative = inhibition, hits mostly inhibitors; 390,000 compounds, 4.4% hits; further: on the % scale 0 is the no-effect control and ±100 the full control effect; nearly all actives have a fitted effect of over 50% in size
Active calls of the source: *; ? = inconclusive; nt = no result given; ! = a repeat was not active; [ ] = another dose, or the depositor's remark. An excerpt weighted towards active compounds, which were near 9% of everything screened. The call rests on the fitted dose curve; in most records, active means well fitted curve in the direction sought with a large enough effect; inconclusive means small, poorly fitted or top-dose-only effect, or another doubt; inactive means no such curve, though single readings can be large; an effect the other way counts as inactive or inconclusive. Potency means the concentration at half of the fitted maximal effect.

SMILES | ALOX12 inh | BAZ2B inh | PLK1 PBD inh | G9a block | HP1b chromo inh | JMJD2A Tudor inh
CCC1CCCCN1C(=S)NC(=O)c1cccs1 (centres undefined) | -16.7% | -25.2% | -12.8% | ? | 12.2% | -25.7%
O=C(NCc1cccs1)c1nc2c(nnn2Cc2ccc(F)cc2)c(=O)[nH]1 | 7.0% | 6.5% | -10.4% | 15.6%[59 µM] | 25.1% | -10.8%
COc1ccc(OCc2ccc(-c3nc(C#N)c(NCc4ccccc4)o3)o2)cc1 | -10.5% | ? | nt | ? | -20.1% | ?
Cc1ccccc1-c1cccc(CN2CCN(C)C(CCO)C2)c1 (centres undefined) | -0.6% | 0.4% | -1.3% | nt | 19.7% | -15.9%
O=S(=O)(NCc1ccc(N2CCOCC2)nc1)c1ccc(Cl)c(Cl)c1 | 1.2% | nt | nt | nt | nt | nt
Cc1ccc(S(=O)(=O)N2CCN(C(=O)c3ccc4ccccc4n3)CC2)c(C)c1 | ? | 50.1µM* | -4.4% | 1.7%[2.33 µM] | 8.2% | 35.5µM*
CCN(CC)S(=O)(=O)c1ccc(N=Nc2c(C)[nH]n(C(N)=S)c2=O)cc1 | -10.2% | 4.8% | ? | ? | -23.0% | ?
S=c1[nH]c2cc3ccccc3cc2[nH]1 | ? | -17.8% | 29.9µM* | 2.24µM* | 1.2% | -23.3%
COc1ccc(N2CCN(C(=O)c3cc(-c4cc(OC)ccc4OC)nc4ccccc34)CC2)cc1 | 12.1% | 11.2µM* | 0.7% | 25.1µM* | ? | 35.5µM*
COCCC1(C(=O)O)CCCN(C(=O)CCc2c(C)n[nH]c2C)C1 (centres undefined) | 9.7% | nt | nt | nt | nt | nt
O=C(Cn1cnc([N+](=O)[O-])n1)N/N=C/c1cccc2ccccc12 | 5.1% | -2.5% | -10.9% | 44.7µM* | 0.0% | -19.5%
FC(F)(F)c1cccc(N2CCN(Cc3ccoc3)CC2)c1 | ? | 50.1µM* | -5.0% | ? | ? | 3.55µM*
CCN(c1ccc(NC(=O)COC(=O)c2ccc3ccccc3n2)cc1)C(C)C | 5.01µM* | 35.5µM* | -11.3% | ? | 22.4µM* | 25.1µM*
CCCN(CC1CCCO1)C(=O)CCc1nnc(CCc2ccc(OC)cc2)o1 (centres undefined) | 5.1% | -4.7% | 13.4µM* | -5.2%[0.501 µM] | 15.0% | ?
COc1ccc(CN2CCC(C(=O)N(C)CCc3ccc(OC)c(OC)c3)CC2)c(OC)c1 | ? | ? | -9.9% | 10µM* | ? | 7.94µM*
O=C(CN1C(=O)NC2(CCCc3ccccc32)C1=O)NCCc1ccc(F)cc1 (centres undefined) | -11.5% | nt | -1.8% | nt | 22.7% | -13.8%
CN1C(=O)C2(c3ccccc31)C1CCCC=C1C(C#N)=C(N)C2(C#N)C#N (centres undefined) | 44.7µM* | 22.7% | -19.3% | -45.8%[2.33 µM] | 38.5% | 2.3%[11.4 µM]
COc1ccc(N2CCN(C(=O)c3ccc4c(c3)NC(=O)C(CSCc3cccc(F)c3)N4)CC2)cc1 (centres undefined) | nt | -36.8% | nt | 20µM* | nt | nt
COc1ccc(NC(=O)C2C3C=CC4(O3)C2C(=O)N(CCCN2CCCCC2)C4C(=O)NC2CCCC(C)C2C)cc1 (centres undefined) | -34.3% | -1.2% | -17.0% | 44.7µM* | 2.8% | -17.9%
c1ccc(Cn2cnc3ccccc32)cc1 | 7.0% | 4.1% | -5.4% | -3.9%[59 µM] | 23.2% | -9.3%
Cc1cccc(OCC(=O)Nc2ccc(S(=O)(=O)N3CCCC3)cc2)c1 | ? | -9.2% | -24.8% | 31.6µM* | 37.9% | -9.6%
COc1ccc(N2CCN(C(=O)C(=O)c3cn(CC(=O)N4CCCCCC4)c4ccccc34)CC2)cc1 | -0.8% | ? | -13.2% | 70.8µM* | ? | ?
COCCN(C(=O)CSc1nnc(-c2ccc(C)cc2)n1N)c1c(N)n(Cc2ccccc2)c(=O)[nH]c1=O | 482.6% | -9.7% | -0.3% | nt | 18.6% | -14.0%
CCOc1ccc(-c2nnc3ccc(SCC(=O)Nc4cc(C)on4)nn23)cc1 | -1.2% | -9.2% | -3.7% | -38.9% | 31.6% | -7.6%
CSCCC(NC(=O)c1ccc(Cl)cc1)C(=O)OCC(=O)NCc1ccco1 (centres undefined) | -22.0% | -29.5% | -1.1% | ? | 15.9% | -6.9%
SMILES | ALOX12 inh | BAZ2B inh | PLK1 PBD inh | G9a block | HP1b chromo inh | JMJD2A Tudor inh
Cc1ccc(NC(=O)CS(=O)CC(=O)NCCCN(C)c2ccccc2)cc1 (centres undefined) | 3.5% | 9.0% | -2.6% | 39.8µM* | 9.9% | -10.1%
N#Cc1nc(Cc2ccccc2)oc1N1CCN(c2ccccc2)CC1 | 3.1%[57.4 µM] | 10µM* | -9.2% | ? | 14.1µM* | 28.2µM*
O=C(NCCCc1ccccn1)C1CC(=O)N(C2CC2)C1 (centres undefined) | 11.5% | nt | nt | nt | nt | nt
C[C@@H]1CN([C@@H](C)CO)C(=O)CCCn2nncc2CO[C@H]1CN(C)S(=O)(=O)c1ccc(Oc2ccccc2)nc1 | -0.3% | nt | -15.7% | nt | nt | nt
COc1ccc(C(=O)OCC(=O)N2CCN(C(=O)c3ccco3)CC2)c(OC)c1OC | 4.3% | nt | -0.4% | nt | nt | nt
O=C(CCCCn1cnc2c(=S)nc[nH]c21)Nc1ccc(C(=O)O)cc1 | -20.8% | nt | -25.3% | nt | 70.8µM* | 1.41µM*
CC(C)c1ccc(NC(=O)COC(=O)c2c[nH]c(=O)[nH]c2=O)cc1 | ? | 6.3% | -15.4% | 15.8µM* | 16.5% | ?
CC(C)Cc1nc2cc(NS(=O)(=O)N(C)C)cc(C(=O)N3CC4(C)CC3CC(C)(C)C4)c2n1C (centres undefined) | -1.5% | nt | nt | nt | nt | nt
NC(=O)COc1ccc2oc(-c3ccccc3)cc(=O)c2c1 | 4.0% | nt | 4.7% | 50.1µM* | 7.2% | -3.0%
O=C(O)C1C2C=CC(O2)C1C(=O)Nc1cc(C(F)(F)F)ccc1Cl (centres undefined) | -8.2% | nt | nt | nt | nt | nt
CC(=O)Nc1ccc(C(=O)CSc2nnc(Cn3nnc4ccccc43)n2C)cc1 | -0.9%[57.4 µM] | 3.6% | -11.0% | 79.4µM* | 10.5% | 56.2µM*
O=c1[nH]ccc2c(O)cccc12 | 12.2% | nt | -5.4% | 25.1µM*! | 4.4% | -17.9%
CCC(CC)NC(=O)COC(=O)c1ccc2ccccc2n1 | 6.31µM* | nt | nt | nt | nt | nt
COc1cccc(N=C2SC(C(=O)Nc3ccc(F)cc3)CC(=O)N2C)c1 (centres undefined) | -14.1% | -4.3% | 1.3% | 3.2%[59 µM] | 24.1% | -11.8%
CC(C)CCNC(=O)NC(=O)COc1ncnc2sccc12 | -5.9% | -0.5% | 1.6% | -28.3% | 24.8% | -25.2%
